These results are taken from PubChem BioAssay AID493229 (Broad Institute, 2011).

The assay deals with Protein RecA (Mycobacterium tuberculosis (strain ATCC 25618 / H37Rv)) (UniProt P9WHJ3). Description: Mycobacterium tuberculosis RecA intein splicing inhibitors, confirmatory dry powder dose response (AID 493229). As to conditions: biochemical plate reader; series mostly up to 35 µM.

Entries with a potency or affinity are not part of this list. Inconclusive results are not listed. Calls of active or inactive are those of the source. No rule for the calls is given here.

Protein RecA (Mycobacterium tuberculosis (strain ATCC 25618 / H37Rv)), sequence (P9WHJ3 whole entry, looked up): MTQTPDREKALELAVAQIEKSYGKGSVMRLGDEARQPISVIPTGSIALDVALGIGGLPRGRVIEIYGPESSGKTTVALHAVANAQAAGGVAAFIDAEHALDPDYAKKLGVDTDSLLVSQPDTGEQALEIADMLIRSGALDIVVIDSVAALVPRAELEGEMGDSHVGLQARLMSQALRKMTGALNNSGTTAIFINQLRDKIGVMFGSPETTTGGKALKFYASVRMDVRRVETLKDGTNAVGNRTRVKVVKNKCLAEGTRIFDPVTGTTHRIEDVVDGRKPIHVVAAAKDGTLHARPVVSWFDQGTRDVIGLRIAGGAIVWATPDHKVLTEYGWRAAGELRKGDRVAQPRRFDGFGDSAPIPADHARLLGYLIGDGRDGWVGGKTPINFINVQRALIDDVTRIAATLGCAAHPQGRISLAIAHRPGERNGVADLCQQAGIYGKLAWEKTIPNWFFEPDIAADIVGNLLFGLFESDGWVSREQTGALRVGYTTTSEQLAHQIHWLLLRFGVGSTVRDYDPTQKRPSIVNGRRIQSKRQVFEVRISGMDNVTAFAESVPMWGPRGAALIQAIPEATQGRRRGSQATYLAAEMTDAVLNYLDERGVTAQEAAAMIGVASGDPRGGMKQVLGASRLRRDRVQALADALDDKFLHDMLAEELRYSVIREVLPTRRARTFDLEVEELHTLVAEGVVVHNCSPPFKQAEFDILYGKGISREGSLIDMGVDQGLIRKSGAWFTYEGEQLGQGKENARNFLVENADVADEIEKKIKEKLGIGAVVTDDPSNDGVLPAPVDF

Regarding `Nc1cn(-c2ccccc2)nc1-c1ccc(F)cc1`, the compound was classed as inactive.
